# Inconclusive results are not listed. Where a call stands in place of a potency, no number is given. The source made the active and inactive calls. Unless noted, calls come from the whole dose curve.
# What was measured:
# [1] = qHTS for Inhibitors of the Functional Ribonucleoprotein Complex (vRNP) of Lassa (LASV) Arenavirus: Viability assay - alamar blue signal for LASV Primary Screen (AID 1347083; calls by dose curve; tested in HEK293 reporter line; note: nearly all actives have a fitted effect of over 80% in size; note: potency is the fitted concentration of half-maximal effect); conditions: cell viability, alamar blue fluorescence (LASV minigenome counter-screen); series mostly up to 57.5 µM
# [2] = qHTS for Inhibitors of the Functional Ribonucleoprotein Complex (vRNP) of Lymphocytic Choriomeningitis Arenaviruses (LCMV): Viability assay - alamar blue signal for LCMV Primary Screen (AID 1347085; calls by dose curve; tested in HEK293 reporter line; note: nearly all actives have a fitted effect of over 80% in size; note: potency is the fitted concentration of half-maximal effect); conditions: alamar blue viability counter-screen, LCMV vRNP screen cells; series mostly up to 57.5 µM
# [3] = Primary qHTS to identify inhibitors of SARS-CoV-2 cell entry (AID 1645846); conditions: SARS-CoV-2 pseudovirus cell entry assay, luminescence; activity change, negative = inhibition: at 57.1 µM (top of the series) unless noted; series mostly up to 57.1 µM; note: nearly all actives have a fitted effect of over 45% in size
# Method in brief: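 Data are normalized to wells receiving SARS-CoV-2-S pseudoparticles and those given bald particles. Entry signal was luciferase luminescence in stable hACE2 Expi293F cells, 48 hr post-infection, after 1 hr compound pretreatment.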
# [4] = VSVG counterscreen qHTS to identify inhibitors of SARS-CoV-2 cell entry (AID 1645847); conditions: VSV-G pseudotyped particle entry, luciferase; series mostly up to 57.2 µM; note: potency is the fitted concentration of half-maximal effect; nearly all actives have a fitted effect of over 65% in size
# Method in brief: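 Counterscreen using VSV-G (not spike) pseudotyped MLV particles on ACE2-expressing Expi293F cells after 1 h compound preincubation; infection ran 48 h at 37 °C. Data normalized to VSV-G PP and bald-PP wells.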
# [5] = Cytotoxicity counterscreen for inhibitors of SARS-CoV-2 cell entry (AID 1645845); conditions: cell viability (SARS-CoV-2 entry assay cells); series mostly up to 57.1 µM; note: nearly all actives have a fitted effect of over 50% in size
# Method in brief: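 ATP-content luminescence (ATPLite 1step, 15 min RT) read after 48 h compound exposure of Expi293F cells stably expressing human ACE2; normalized to cells-only wells and media-only wells.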
# [6] = Validation screen for inhibitors of Lassa infection (AID 463096); conditions: Lassa virus infection, cell-based; series mostly up to 46.1 µM
# [7] = Quantitative high throughput screen for delayed death inhibitors of the malarial parasite plastid, 96 hour incubation (AID 488745; active = well fitted curve in the direction sought with a large enough effect; an effect the other way counts as inactive or inconclusive; note: nearly all actives have a fitted effect of over 70% in size); conditions: Plasmodium falciparum growth; series mostly up to 28.7 µM
# Method in brief: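 Two-generation (96 h) exposure of luciferase-reporter P. falciparum in erythrocytes, 2% hematocrit, 0.1% parasitemia final, 37 C, 5% CO2, RPMI 1640 with 0.5% Albumax. Growth inhibition scored by reduced luminescence.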
# [8] = Quantitative high throughput screen for delayed death inhibitors of the malarial parasite plastid, 48 hour incubation (AID 488752; active = well fitted curve in the direction sought with a large enough effect; an effect the other way counts as inactive or inconclusive; note: nearly all actives have a fitted effect of over 65% in size); conditions: Plasmodium falciparum growth; series mostly up to 28.7 µM
# Method in brief: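 Cultures: infected erythrocytes at final 2% hematocrit and 0.1% parasitemia in Albumax-supplemented RPMI. Parasites express integrated firefly luciferase. Incubation with compound lasts 48 h before luminescent detection of remaining reporter activity.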
# [9] = Inducers of the Endoplasmic Reticulum Stress Response (ERSR) in human glioma: Validation (AID 504836; active = well fitted curve in the direction sought with a large enough effect; an effect the other way counts as inactive or inconclusive); conditions: human glioma cells, ER stress response reporter; series mostly up to 38.3 µM
# Method in brief: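 ERSR induction read as luciferase luminescence (Bright-Glo, 10 min at room temperature) in stably transfected human U87-MG glioma cells exposed to compounds for 16 h, using GRP78 as sensor.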
# [10] = molecular target: Peroxisome proliferator-activated receptor delta (Homo sapiens) (UniProt Q03181); assay: qHTS assay for small molecule agonists of peroxisome proliferator-activated receptor delta signaling (AID 588534); conditions: HEK293T PPARdelta-UAS-bla, beta-lactamase ratio, 18 h; series mostly up to 76.7 µM
# Method in brief: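 EC50 and efficacy values derive from Hill fits of a concentration series in a beta-lactamase reporter cell assay. Exposure is 18 hrs at 37 C, with CCF4 fluorescence as the readout.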
# [11] = Primary qHTS for Huh7 cytotoxicity: counterscreen for inhibitors of MERS-S pseudotyped particle cell entry (AID 1479147); conditions: cell viability read-out; series mostly up to 57.1 µM
# [12] = Primary qHTS for inhibitors of MERS-S pseudo-typed particle cell entry (AID 1479149); conditions: MERS-S pseudotyped particle entry, luciferase; series mostly up to 57.1 µM; note: nearly all actives have a fitted effect of over 60% in size
# [13] = Primary qHTS for Vero E6 cytotoxicity: counterscreen for inhibitors of SARS-S pseudo-typed particle cell entry (AID 1479150); conditions: cell viability; series mostly up to 57.1 µM
# [14] = Primary qHTS for inhibitors of SARS-S pseudo-typed particle cell entry (AID 1479145); conditions: SARS-S pseudotyped particle cell entry, luciferase reporter; series mostly up to 57.1 µM; note: nearly all actives have a fitted effect of over 45% in size
# [15] = qHTS profiling of the MIPE4 collection as inhibitors of Plasmodium falciparum (3D7) proliferation (AID 743344; call rule not given here); conditions: P. falciparum 3D7 in erythrocytes, SYBR Green DNA fluorescence, 72 h; at 28.5 µM (top of the series) unless noted
# Method in brief: (§1)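 Parasite DNA was quantified by SYBR Green I fluorescence (ex 485, em 535 nm) after overnight lysis in saponin/Triton buffer at room temperature. Cultures at 0.3% parasitemia and 2.5% hematocrit were first exposed to compound for 72 h at 37 C; signals were normalised to artemisinin (0.29 uM) and vehicle wells.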
# [16] = qHTS profiling of the MIPE4 collection as inhibitors of Plasmodium falciparum (DD2) proliferation (AID 743345; call rule not given here); conditions: P. falciparum Dd2 in erythrocytes, SYBR Green DNA, 72 h; at 28.5 µM (top of the series) unless noted
# Method in brief: as §1
# [17] = qHTS profiling of the MIPE4 collection as inhibitors of Plasmodium falciparum (DD2) proliferation (Rep 2) (AID 743346; call rule not given here); conditions: P. falciparum Dd2 in erythrocytes, SYBR Green DNA, 72 h; at 28.5 µM (top of the series) unless noted
# Method in brief: as §1
# [18] = qHTS profiling of the MIPE4 collection as inhibitors of Plasmodium falciparum (HB3) proliferation (AID 743347; call rule not given here); conditions: P. falciparum HB3 in erythrocytes, SYBR Green DNA, 72 h; at 28.5 µM (top of the series) unless noted
# Method in brief: as §1
# Chain of Peroxisome proliferator-activated receptor delta (Homo sapiens) (Q03181 whole entry, looked up): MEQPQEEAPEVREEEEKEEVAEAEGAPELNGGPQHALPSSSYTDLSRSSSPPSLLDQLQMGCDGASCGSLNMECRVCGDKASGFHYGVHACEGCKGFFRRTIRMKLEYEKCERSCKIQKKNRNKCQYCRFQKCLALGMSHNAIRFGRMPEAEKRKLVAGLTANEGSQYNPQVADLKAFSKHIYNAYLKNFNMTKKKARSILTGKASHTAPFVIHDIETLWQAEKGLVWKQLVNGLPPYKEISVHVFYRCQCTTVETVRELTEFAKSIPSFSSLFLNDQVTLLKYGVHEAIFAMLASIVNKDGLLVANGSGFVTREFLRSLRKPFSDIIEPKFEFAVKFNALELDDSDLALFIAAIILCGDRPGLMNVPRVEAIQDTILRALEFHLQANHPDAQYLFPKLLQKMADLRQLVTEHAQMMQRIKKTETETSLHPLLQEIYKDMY
smiles,measurement,setting,value
COc1ccc(F)c(F)c1C(=O)c1cnc(NC2CCN(S(C)(=O)=O)CC2)nc1N,Potency,[1],2730 nM (active)
same,Potency,[2],6110 nM (active)
same,"activity change, negative = inhibition",[3],-92.2%
same,Potency,[4],68.1 nM (active)
CNC(=O)c1ccccc1Nc1nc(Nc2ccc(N3CCOCC3)cc2OC)ncc1Cl,Potency,[1],4850 nM (active)
same,Potency,[2],2730 nM (active)
same,Potency,[5],inactive
CC(C)NCC(O)COc1cccc2ccccc12 (centres undefined),Potency,[6],inactive
same,Potency,[7],inactive
same,Potency,[8],inactive
same,outcome,[9],inactive
same,Potency,[10],inactive
same,Potency,[1],inactive
same,Potency,[2],inactive
CN1CCN2c3ccccc3Cc3ccccc3C2C1 (centres undefined),Potency,[6],inactive
same,outcome,[9],inactive
same,Potency,[1],inactive
same,Potency,[2],inactive
same,outcome,[11],inactive
same,Potency,[12],inactive
same,outcome,[13],inactive
same,Potency,[5],inactive
CN[C@@H](C)C(=O)N[C@H]1CN(C(=O)CC(C)C)CC[C@H]2CC[C@@H](C(=O)NC(c3ccccc3)c3ccccc3)N2C1=O,Potency,[1],3430 nM (active)
same,Potency,[2],12200 nM (active)
same,"activity change, negative = inhibition",[3],1.03%
CC(C=CC1=C(C)CCCC1(C)C)=CC=CC(C)=CC(=O)Nc1ccc(O)cc1,Potency,[10],inactive
same,Potency,[1],44400 nM (active)
same,Potency,[2],44400 nM (active)
CCN1CCCC1=O,Potency,[1],inactive
same,Potency,[2],inactive
same,Potency,[14],inactive
same,outcome,[11],inactive
same,Potency,[12],inactive
same,outcome,[13],inactive
same,Potency,[5],inactive
same,Potency,[3],inactive
CC(C(=O)O)c1ccc(C(=O)c2cccs2)cc1 (centres undefined),Potency,[1],inactive
same,Potency,[2],inactive
same,Potency,[14],inactive
same,outcome,[11],inactive
same,Potency,[12],inactive
same,outcome,[13],inactive
same,Potency,[3],inactive
COc1ccc(-c2nc(N3CCOCC3)c3sc(CN(C)c4ncc(C(=O)NO)cn4)cc3n2)cn1,Potency,[1],193 nM (active)
same,Potency,[2],122 nM (active)
same,Potency,[3],inactive
COc1cc2ncnc(Nc3cc(Br)c(O)c(Br)c3)c2cc1OC,Potency,[1],611 nM (active)
same,Potency,[2],54.4 nM (active)
same,Potency,[5],inactive
C[C@@]1(C(=O)Nc2ccc(F)nc2)CCCN1c1nc(Nc2cc(C3CC3)[nH]n2)c2cccn2n1,Potency,[1],6110 nM (active)
same,Potency,[2],1370 nM (active)
same,Potency,[5],inactive
same,Potency,[4],2710 nM (active)
NC(=O)c1ncn([C@@H]2O[C@H](CO)[C@@H](O)[C@@H]2O)n1,"parasite growth, % of DMSO control",[15],91.7%
same,"parasite growth remaining, % of DMSO control (lower = more inhibition)",[16],90.2%
same,"parasite growth, % of control (lower = inhibition)",[17],53.8%
same,"growth, % of control",[18],53.5%
same,Potency,[1],inactive
same,Potency,[2],inactive
